This is an account of results in PubChem BioAssay (Tox21).

Inconclusive results are not listed. Values without a mark were called inactive. Calls of active or inactive are those of the source. Calls follow the shape of the dose curve; as a rule, active = well fitted inhibition curve with a large enough effect in the signal ratio in the repeat runs (not every such curve was filed as active); inconclusive = weak or mixed curves, or effect the other way; inactive = no such curve, though single readings can be large or run the other way; the % refers to the signal ratio.
% is scaled to controls: 0 for no effect and ±100 for the full control effect.

Sequence of Peroxisome proliferator-activated receptor delta (Homo sapiens) (Q03181 whole entry, looked up): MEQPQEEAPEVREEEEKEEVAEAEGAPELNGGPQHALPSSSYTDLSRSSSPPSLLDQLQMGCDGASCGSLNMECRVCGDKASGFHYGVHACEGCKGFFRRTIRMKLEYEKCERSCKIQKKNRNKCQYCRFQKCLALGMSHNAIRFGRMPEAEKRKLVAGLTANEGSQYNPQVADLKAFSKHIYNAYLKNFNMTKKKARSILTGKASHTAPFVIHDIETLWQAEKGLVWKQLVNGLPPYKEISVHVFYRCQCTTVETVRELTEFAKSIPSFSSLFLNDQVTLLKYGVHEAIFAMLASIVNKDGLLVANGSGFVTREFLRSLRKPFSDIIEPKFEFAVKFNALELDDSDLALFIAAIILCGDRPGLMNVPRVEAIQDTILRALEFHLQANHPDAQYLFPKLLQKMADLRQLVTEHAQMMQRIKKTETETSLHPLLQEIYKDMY
Sequence of Bile acid receptor (Homo sapiens) (Q96RI1 whole entry, looked up): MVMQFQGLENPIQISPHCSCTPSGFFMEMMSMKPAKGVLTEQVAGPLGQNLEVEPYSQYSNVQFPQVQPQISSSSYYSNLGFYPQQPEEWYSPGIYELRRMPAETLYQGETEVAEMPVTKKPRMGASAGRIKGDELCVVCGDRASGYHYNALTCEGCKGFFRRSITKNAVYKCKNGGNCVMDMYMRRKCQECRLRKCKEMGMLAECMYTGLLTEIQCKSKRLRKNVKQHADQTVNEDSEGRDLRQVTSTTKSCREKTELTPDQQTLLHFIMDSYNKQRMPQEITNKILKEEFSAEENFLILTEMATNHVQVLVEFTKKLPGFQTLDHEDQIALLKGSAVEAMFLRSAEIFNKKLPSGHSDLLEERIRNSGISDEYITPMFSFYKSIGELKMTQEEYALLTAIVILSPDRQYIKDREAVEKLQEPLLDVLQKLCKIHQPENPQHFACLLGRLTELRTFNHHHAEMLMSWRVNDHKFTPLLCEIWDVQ

The first experiment concerns the target Peroxisome proliferator-activated receptor delta (Homo sapiens) (UniProt Q03181). The experiment is described as follows: qHTS assay to identify small molecule antagonists of the peroxisome proliferator-activated receptor delta (PPARd) signaling pathway (AID 743215).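 Also: cells stimulated with agonist L165041 at 300 nM final during compound exposure.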 The note with it: HEK293H PPARd-UAS-bla, beta-lactamase FRET ratio, antagonist, 17 h; series mostly up to 62 µM. Put shortly:
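Cells: HEK293H with a UAS-driven beta-lactamase reporter responsive to PPARd. Compounds were co-added with L165041 (300 nM, final) and incubated 17 h at 37 C before a 2 h room-temperature FRET substrate step and fluorescence reading.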
(In general: Quantitative high-throughput screening tests each substance at several concentrations.)
On to `CCCCCCCCCCCBr`, for which the result was inactive.

For `O=C(O)P(=O)(O)O`, the result was inactive.

Turning to `CCCCCCCCCCCCCCCC/C=C/C1CC(=O)OC1=O` (stereo unspecified), the result was inactive.

On to `COC(=O)c1cc(Cl)c(NC(C)=O)cc1OC`, for which the result was inactive.

As for `CCN(CC)CC(=O)Oc1ccc(NC(C)=O)cc1`, the outcome was inactive.

Take `O=P(O)(O)C(O)(Cc1cccnc1)P(=O)(O)O`: the outcome was inactive.

For `COC(=O)N/N=C/c1c[n+]([O-])c2ccccc2[n+]1[O-]`, the outcome was inactive.

With `CC(=O)SCC(CC(=O)c1ccc(C)cc1)C(=O)O` (stereo unspecified), the result was inactive.

Consider `C/C(=N\O)c1ccc(OCC(=O)N2CCCCC2)cc1`, for which the result was inactive.

With `C=C(C)C(=O)OCCOC1CC2CC1C1C=CCC21` (stereo unspecified), the result was inactive.

Regarding `O=C(CCBr)N1CCN(C(=O)CCBr)CC1`, the result was inactive.

For the compound `CCCCCCCCC1CO1` (stereo unspecified), the result was inactive.

For the compound `O=C(O)CCC(=O)Nc1ccc(S(=O)(=O)Nc2nccs2)cc1`, the result was inactive.

In the case of `C/C=C(\C)C=O`, the result was inactive.

Consider `CCOCCOCCOC(C)=O`, for which the outcome was inactive.

For `CN1CCN(C(=O)C2CCCCC2)CC1`, the outcome was inactive.

For `CCN(CC)CC`, the outcome was inactive.

Consider `CCN1CCN(C(=O)N[C@@H](C(=O)N[C@@H]2C(=O)N3[C@@H]2SC(C)(C)[C@H]3C(=O)O)c2ccccc2)C(=O)C1=O`, for which the outcome was inactive.

Turning to `CCCCC(O)/C=C(C)/C=C/C=C/C(=O)N1CCCC1=O` (stereo unspecified), the result was inactive.

`CCCCCCCCCCCCCCCC(=O)OC`: the result was inactive.

In the case of `COC(=O)c1ccc(C(=O)O)cc1`, the result was inactive.

In the case of `Cc1cc(C)c(C)c(C)c1`, the outcome was inactive.

In the case of `CC1(C)C(=O)C(C)(C)C1=O`, the result was inactive.

With `CC(C)(C)OC(=O)c1ccccc1C(=O)O`, the outcome was inactive.

For the compound `CC(=O)c1ccc(O)c(C(N)=O)c1`, the result was inactive.

Turning to `Cc1ccccc1C#N`, the result was inactive.

On to `O=C(O)Cc1c(Cl)ccc(Cl)c1Cl`, for which the outcome was inactive.

In the case of `C[C@H]1COc2c(C3(N)CC3)c(F)cc3c(=O)c(C(=O)O)cn1c23`, the outcome was inactive.

As to `Cc1ccccc1OCC(=O)O`, the outcome was inactive.

As for `C[C@@H]1CC[C@@]2(OC1)O[C@H]1C[C@H]3[C@@H]4CC[C@H]5C[C@@H](O)CC[C@]5(C)[C@H]4CC(=O)[C@]3(C)[C@H]1[C@@H]2C`, the ratio activity, negative = inhibition was 2.62% [at 6.26 µM].

Turning to `O=C(O)/C=C(\CC(=O)O)C(=O)O`, the outcome was inactive.

Take `CC(C)C(=O)Nc1cccc(C2CN3CCSC3=N2)c1` (stereo unspecified): the result was inactive.

Take `COC(=O)c1ccc(NC(C)=O)cc1OC`: the result was inactive.

`CN(C)c1cc(NC(=O)CNC(C)(C)C)c(O)c2c1C[C@H]1C[C@H]3[C@H](N(C)C)C(=O)C(C(N)=O)=C(O)[C@@]3(O)C(=O)C1=C2O`: the outcome was inactive.

In the case of `OCCC(F)(F)C(F)(F)C(F)(F)C(F)(F)C(F)(F)C(F)(F)F`, the outcome was inactive.

As to `CCCCc1ccc(Cl)cc1`, the result was inactive.

Take `CC(=O)SC[C@@H](C)C(=O)N1CCC[C@H]1C(=O)N[C@@H](Cc1ccccc1)C(=O)O`: the result was inactive.

`CC1(C)CC(N)CC(C)(C)N1`: the result was inactive.

Another experiment concerns the target Bile acid receptor (Homo sapiens) (UniProt Q96RI1). The experiment is described as follows: qHTS assay to identify small molecule antagonists of the farnesoid-X-receptor (FXR) signaling pathway (AID 743217). The note with it: HEK293T FXR-UAS-bla, beta-lactamase ratio, CDCA-stimulated, 16 h; series mostly up to 62.6 µM. Summed up:
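Cells carrying a UAS-driven beta-lactamase reporter (GeneBLAzer FXR-UAS-bla HEK 293T) were plated and rested 5 h at 37 °C. Compounds in DMSO were added alongside chenodeoxycholic acid agonist at 50 uM final and left 16 h at 37 °C before FRET substrate readout.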
On to `CCCCCCCCCCCBr`, for which the outcome was inactive.

Take `O=C(O)P(=O)(O)O`: the outcome was inactive.

For `CCCCCCCCCCCCCCCC/C=C/C1CC(=O)OC1=O` (stereo unspecified), the result was inactive.

With `COC(=O)c1cc(Cl)c(NC(C)=O)cc1OC`, the outcome was inactive.

For `CCN(CC)CC(=O)Oc1ccc(NC(C)=O)cc1`, the outcome was inactive.

For the compound `O=P(O)(O)C(O)(Cc1cccnc1)P(=O)(O)O`, the outcome was inactive.

With `COC(=O)N/N=C/c1c[n+]([O-])c2ccccc2[n+]1[O-]`, the result was inactive.

For the compound `CC(=O)SCC(CC(=O)c1ccc(C)cc1)C(=O)O` (stereo unspecified), the result was inactive.

As to `C/C(=N\O)c1ccc(OCC(=O)N2CCCCC2)cc1`, the outcome was inactive.

Consider `C=C(C)C(=O)OCCOC1CC2CC1C1C=CCC21` (stereo unspecified), for which the outcome was inactive.

In the case of `O=C(CCBr)N1CCN(C(=O)CCBr)CC1`, the result was inactive.

Regarding `CCCCCCCCC1CO1` (stereo unspecified), the outcome was inactive.

In the case of `O=C(O)CCC(=O)Nc1ccc(S(=O)(=O)Nc2nccs2)cc1`, the outcome was inactive.

Take `C/C=C(\C)C=O`: the result was inactive.

`CCOCCOCCOC(C)=O`: the result was inactive.

With `CN1CCN(C(=O)C2CCCCC2)CC1`, the result was inactive.

For the compound `CCN(CC)CC`, the outcome was inactive.

Regarding `CCN1CCN(C(=O)N[C@@H](C(=O)N[C@@H]2C(=O)N3[C@@H]2SC(C)(C)[C@H]3C(=O)O)c2ccccc2)C(=O)C1=O`, the outcome was inactive.

For the compound `CCCCC(O)/C=C(C)/C=C/C=C/C(=O)N1CCCC1=O` (stereo unspecified), the result was inactive.

With `CCCCCCCCCCCCCCCC(=O)OC`, the result was inactive.

As for `COC(=O)c1ccc(C(=O)O)cc1`, the outcome was inactive.

Turning to `Cc1cc(C)c(C)c(C)c1`, the outcome was inactive.

`CC1(C)C(=O)C(C)(C)C1=O`: the result was inactive.

With `CC(C)(C)OC(=O)c1ccccc1C(=O)O`, the outcome was inactive.

With `CC(=O)c1ccc(O)c(C(N)=O)c1`, the outcome was inactive.

Turning to `Cc1ccccc1C#N`, the result was inactive.

On to `O=C(O)Cc1c(Cl)ccc(Cl)c1Cl`, for which the result was inactive.

In the case of `C[C@H]1COc2c(C3(N)CC3)c(F)cc3c(=O)c(C(=O)O)cn1c23`, the outcome was inactive.

As for `Cc1ccccc1OCC(=O)O`, the outcome was inactive.

`C[C@@H]1CC[C@@]2(OC1)O[C@H]1C[C@H]3[C@@H]4CC[C@H]5C[C@@H](O)CC[C@]5(C)[C@H]4CC(=O)[C@]3(C)[C@H]1[C@@H]2C`: the activity change, negative = inhibition was 10.4% [at 5.95 µM].

Take `O=C(O)/C=C(\CC(=O)O)C(=O)O`: the result was inactive.

Turning to `CC(C)C(=O)Nc1cccc(C2CN3CCSC3=N2)c1` (stereo unspecified), the result was inactive.

Consider `COC(=O)c1ccc(NC(C)=O)cc1OC`, for which the outcome was inactive.

Take `CN(C)c1cc(NC(=O)CNC(C)(C)C)c(O)c2c1C[C@H]1C[C@H]3[C@H](N(C)C)C(=O)C(C(N)=O)=C(O)[C@@]3(O)C(=O)C1=C2O`: the outcome was inactive.

In the case of `OCCC(F)(F)C(F)(F)C(F)(F)C(F)(F)C(F)(F)C(F)(F)F`, the result was inactive.

As to `CCCCc1ccc(Cl)cc1`, the result was inactive.

Take `CC(=O)SC[C@@H](C)C(=O)N1CCC[C@H]1C(=O)N[C@@H](Cc1ccccc1)C(=O)O`: the result was inactive.

Take `CC1(C)CC(N)CC(C)(C)N1`: the outcome was inactive.
